Results from PubChem BioAssay (NCATS).
Records with an inconclusive call do not appear. Where a call stands in place of a potency, no number is given. Activity calls are given as the source filed them. Calls follow the shape of the dose curve; as a rule, active = well fitted curve in the direction sought with a large enough effect; inconclusive = small, poorly fitted or top-dose-only effect, or another doubt; inactive = no such curve, though single readings can be large; an effect the other way counts as inactive or inconclusive.

Assay: qHTS of pediatric cancer cell lines to identify multiple opportunities for drug repurposing: Primary screen for RD cells (AID 1347104); also: nearly all actives have a fitted effect of over 55% in size; also: potency is read from the fitted curve at half-maximal effect
Details: RD rhabdomyosarcoma viability, CellTiter-Glo luminescence, 48 h; series mostly up to 46 µM
How it was run: (§1)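 ATP-based luminescence (CellTiter-Glo) quantifies viability after a 48-hour exposure. Compounds are dosed across 8 or 11 final concentrations; DMSO and 2.3 µM bortezomib serve as controls.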

SMILES	Potency
CC[C@@]1(O)C(=O)OCc2c1cc1n(c2=O)Cc2c-1nc1ccccc1c2/C=N/OC(C)(C)C	0.668 µM (active)
CO[C@@H]1[C@@H](OC)[C@H](C)[C@@](O)(CC(=O)O)O[C@H]1[C@H](C)[C@H]1O[C@@]2(CC[C@@](C)([C@H]3CC[C@@](C)([C@@H]4O[C@@H]([C@H]5O[C@](C)(O)[C@H](C)C[C@@H]5C)C[C@@H]4OC4C[C@H](OC)[C@@H](OC)[C@H](C)O4)O3)O2)C[C@H](O)[C@H]1C (some centres not stated)	4.73 µM (active)
C[N+]1(CC2COC(c3ccccc3)(c3ccccc3)O2)CCCCC1 (configuration not stated)	inactive
CC(=O)O[C@@H]1C(=O)O[C@@H]2[C@H]1OC(=O)[C@@H]2OC(C)=O	inactive
Nc1ccc2cc3ccc(N)cc3nc2c1	21.1 µM (active)

Assay: qHTS of pediatric cancer cell lines to identify multiple opportunities for drug repurposing: Primary screen for MG 63 (6-TG R) cells (AID 1347105); also: nearly all actives have a fitted effect of over 50% in size
Details: MG 63 (6-TG R) viability, CellTiter-Glo, 48 h; series mostly up to 46 µM
How it was run: as §1

SMILES	Potency
CN1CCC(N(Cc2cccs2)c2ccccc2)CC1	inactive
Cc1cccc(N(C)C(=S)Oc2ccc3c(c2)C2CCC3C2)c1 (configuration not stated)	inactive
Nc1cc(C(F)(F)F)ccc1S	inactive
C=CCNc1nc(NCC=C)nc(N2CCN(C(c3ccc(F)cc3)c3ccc(F)cc3)CC2)n1	inactive
Cc1cccc(OCC(O)CNC(C)(C)C)c1C (configuration not stated)	inactive
CCCCN(CCCC)C(C(N)=O)c1ccc(OC)cc1 (configuration not stated)	inactive
CCCCCC(=O)O[C@]1(C(C)=O)CC[C@H]2[C@@H]3CCC4=CC(=O)CC[C@]4(C)[C@H]3CC[C@@]21C	inactive
CC(CC1c2ccccc2CCc2ccccc21)CN(C)C (configuration not stated)	inactive
C/C(=C(/OCCOc1ccc(Cl)cc1)c1ccc(Cl)cc1Cl)n1ccnc1	inactive
N#C/C(=C1/SC[C@@H](c2ccc(Cl)cc2Cl)S1)n1ccnc1	inactive
CC(C)C[C@@H]1[C@H](c2ccccc2)OC(=O)N1CCCN1CCCCCC1	inactive
CC(C)OC(=O)c1cc2c(OCC(O)CNC(C)(C)C)cccc2[nH]1 (configuration not stated)	inactive
CC1CC(=O)NN=C1c1ccc(NCC(C)(C)NCC(O)COc2cc(Cl)ccc2C#N)cc1 (configuration not stated)	inactive
CCCCC/C=C\C/C=C\CCCCCCCC(=O)NC(C)c1ccccc1 (configuration not stated)	inactive
O=C(NO)c1ccccc1	inactive
Cc1ccc(Cl)c(OCC(O)CNC(C)(C)C)c1 (configuration not stated)	inactive
Cc1ccc(CCn2c3c(c4cc(Cl)ccc42)CN(C)CC3)cn1	inactive
CC(C)C(=O)OCc1cccc(OC(=O)[C@@H]2N3C(=O)[C@@H](NC(=O)Cc4ccccc4)[C@H]3SC2(C)C)c1	inactive
CC(=O)[C@H]1CC[C@H]2[C@@H]3C=CC4=CC(=O)CC[C@@]4(C)[C@@H]3CC[C@]12C	inactive
Oc1ccc(CCNCCCCCCNCCc2ccccc2)cc1O	inactive
CCCCCOc1ccccc1/C(=C\SC)n1ccnc1	inactive
O=C(CCC1CCN(Cc2ccccc2)CC1)c1ccc2c(c1)NCCCC2	inactive
CCCCCCOC(=O)NC(=N)c1ccc(NCc2nc3cc(C(=O)N(CCC(=O)OCC)c4ccccn4)ccc3n2C)cc1	inactive
CCOC(=O)Cn1cccc1-c1nc(-c2ccc(OC)cc2)c(-c2ccc(OC)cc2)s1	inactive
CN1CCC(Nc2ncc3ncnc(Nc4ccc(F)c(Cl)c4)c3n2)CC1	inactive

Assay: qHTS of pediatric cancer cell lines to identify multiple opportunities for drug repurposing: Primary screen for control Hh wild type fibroblast cells (AID 1347106);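 also: a drop in luminescence marks cytotoxicity and a rise apparent proliferation; nearly all actives have a fitted effect of over 55% in size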
Details: Hh wild-type fibroblast viability, CellTiter-Glo luminescence, 48 h; series mostly up to 46 µM
How it was run: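 Viability after 48 h compound treatment at 37C, 500-1,000 cells/well, read as ATP luminescence with CellTiter-Glo. Primary screens used 11-point (MIPE, 0.78 nM-46 µM) or 8-point (NPC, 0.59 nM-46 µM) final concentrations; follow-up screens used 11-point dilutions.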

SMILES	Potency
CN1CCC(N(Cc2cccs2)c2ccccc2)CC1	inactive
Cc1cccc(N(C)C(=S)Oc2ccc3c(c2)C2CCC3C2)c1 (configuration not stated)	inactive
Nc1cc(C(F)(F)F)ccc1S	inactive
CC[C@@]1(O)C(=O)OCc2c1cc1n(c2=O)Cc2c-1nc1ccccc1c2/C=N/OC(C)(C)C	inactive
Cc1ccc(C(=O)Oc2ccc(C(O)CNC(C)(C)C)cc2OC(=O)c2ccc(C)cc2)cc1 (configuration not stated)	inactive
C=CCNc1nc(NCC=C)nc(N2CCN(C(c3ccc(F)cc3)c3ccc(F)cc3)CC2)n1	inactive
Cc1cccc(OCC(O)CNC(C)(C)C)c1C (configuration not stated)	inactive
Nc1ccc2c(c1)CN1C(=O)c3ccccc3C1=N2	inactive
COc1c(C)c2c(c(O)c1C/C=C(\C)CCC(=O)OCCN1CCOCC1)C(=O)OC2	inactive
CCCCCC(=O)O[C@]1(C(C)=O)CC[C@H]2[C@@H]3CCC4=CC(=O)CC[C@]4(C)[C@H]3CC[C@@]21C	inactive
CC(CC1c2ccccc2CCc2ccccc21)CN(C)C (configuration not stated)	inactive
O=S(=O)(O)c1ccc2nc(-c3ccccc3)[nH]c2c1	inactive
C[N+]1(CC2COC(c3ccccc3)(c3ccccc3)O2)CCCCC1 (configuration not stated)	inactive
C/C(=C(/OCCOc1ccc(Cl)cc1)c1ccc(Cl)cc1Cl)n1ccnc1	inactive
N#C/C(=C1/SC[C@@H](c2ccc(Cl)cc2Cl)S1)n1ccnc1	inactive
CC(C)OC(=O)c1cc2c(OCC(O)CNC(C)(C)C)cccc2[nH]1 (configuration not stated)	inactive
CC1CC(=O)NN=C1c1ccc(NCC(C)(C)NCC(O)COc2cc(Cl)ccc2C#N)cc1 (configuration not stated)	inactive
CCCCC/C=C\C/C=C\CCCCCCCC(=O)NC(C)c1ccccc1 (configuration not stated)	inactive
O=C(NO)c1ccccc1	inactive
CCC(C(=O)NC(=O)NC(C)=O)c1ccccc1 (configuration not stated)	inactive
Cc1ccc(CCn2c3c(c4cc(Cl)ccc42)CN(C)CC3)cn1	inactive
CC(C)C(=O)OCc1cccc(OC(=O)[C@@H]2N3C(=O)[C@@H](NC(=O)Cc4ccccc4)[C@H]3SC2(C)C)c1	inactive
CC(=O)[C@H]1CC[C@H]2[C@@H]3C=CC4=CC(=O)CC[C@@]4(C)[C@@H]3CC[C@]12C	inactive
CCCN(CCC)C(=O)C(CCC(=O)OCCCN1CCN(CCOC(=O)Cc2c(C)n(C(=O)c3ccc(Cl)cc3)c3ccc(OC)cc23)CC1)NC(=O)c1ccccc1 (configuration not stated)	inactive
CN1CC[C@H](c2c(O)cc(O)c3c(=O)cc(-c4ccccc4Cl)oc23)[C@H](O)C1	inactive
O=C(CCC1CCN(Cc2ccccc2)CC1)c1ccc2c(c1)NCCCC2	inactive
CCOC(=O)Cn1cccc1-c1nc(-c2ccc(OC)cc2)c(-c2ccc(OC)cc2)s1	inactive
